High-throughput results: PubChem, several laboratories
Rows were chosen to be rich in hits. Some 0.67% of all compounds tested hit in one or more screens of this group.
CaV13 ICDI inh: Primary screen for inhibitors of IQ motif and Ca2+-dependent inactivation inhibitor domain binding in CACNA1D, Förster resonance energy transfer in living cells, …; HEK cells, CFP/YFP FRET ICDI-IQ, plate reader, 10 min; percent FRET-ratio fall versus neutral wells; inhibition, % at 12.3 µM; hit rate 0.098% among 340,000; AID 743397;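 active = mean replicate inhibition of at least 30% and at least 1% of replicates passing that level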
Rin1 Abl inh: inhibitors of human Rin1-Abl protein interaction. P00519+Q13671. TR-FRET Rin1/Abl binding, biochemical. inhibition, % at 7.35 µM. hit rate 0.4% among 360,000; in the data active = inhibition above about 5%, passing the limit was not always enough
NPR2 activator: GC-B (human) receptor activation; HEK293-GC-B cells, CNP EC30, cGMP TR-FRET; 0% at EC30 CNP, 100% saturating CNP; hit rate 0.11% among 370,000; activation, % at 10 µM;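 active = activation at 10 µM reaching about 35% in either raw or pattern-adjusted values, limit read from the data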
GC-A act: GC-A (human) enzyme activation; activation, % at 10 µM; hit rate 0.14% among 370,000; AID 1671463; HEK293 GC-A cells, cGMP TR-FRET, EC30 ANP; 0% at EC30 ANP, 100% saturating ANP; P16066; in the data active = activation above about 40%
Target sequence (P16066 whole entry, looked up): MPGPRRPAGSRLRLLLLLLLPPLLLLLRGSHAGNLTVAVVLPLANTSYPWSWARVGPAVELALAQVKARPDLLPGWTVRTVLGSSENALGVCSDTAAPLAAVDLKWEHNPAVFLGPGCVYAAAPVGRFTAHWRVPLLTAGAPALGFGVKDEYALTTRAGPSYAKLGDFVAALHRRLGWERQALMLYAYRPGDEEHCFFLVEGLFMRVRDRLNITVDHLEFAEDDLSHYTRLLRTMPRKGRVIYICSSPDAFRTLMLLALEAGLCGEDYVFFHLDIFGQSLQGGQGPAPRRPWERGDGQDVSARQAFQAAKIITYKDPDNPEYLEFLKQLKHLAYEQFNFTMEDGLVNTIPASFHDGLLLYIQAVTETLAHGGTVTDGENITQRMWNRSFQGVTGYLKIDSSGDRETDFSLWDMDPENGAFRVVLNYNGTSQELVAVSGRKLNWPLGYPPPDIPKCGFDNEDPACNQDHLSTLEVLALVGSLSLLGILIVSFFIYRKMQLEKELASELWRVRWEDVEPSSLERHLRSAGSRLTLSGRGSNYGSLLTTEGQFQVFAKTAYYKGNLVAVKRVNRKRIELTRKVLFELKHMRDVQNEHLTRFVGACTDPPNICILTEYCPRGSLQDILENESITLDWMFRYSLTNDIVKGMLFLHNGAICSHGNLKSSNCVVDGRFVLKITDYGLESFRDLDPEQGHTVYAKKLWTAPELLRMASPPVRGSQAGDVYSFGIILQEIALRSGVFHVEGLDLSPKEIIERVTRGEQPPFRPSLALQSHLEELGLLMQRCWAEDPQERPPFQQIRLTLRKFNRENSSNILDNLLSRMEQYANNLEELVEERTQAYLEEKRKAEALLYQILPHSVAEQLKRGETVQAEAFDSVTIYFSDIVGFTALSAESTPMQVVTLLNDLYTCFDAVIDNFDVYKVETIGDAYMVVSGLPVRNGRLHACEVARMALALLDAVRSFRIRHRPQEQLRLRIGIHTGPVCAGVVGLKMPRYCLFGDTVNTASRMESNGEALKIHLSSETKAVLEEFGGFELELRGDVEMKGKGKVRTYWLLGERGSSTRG
Rin1-Abl confirm: confirmation of inhibitors of human Rin1-Abl interaction; inhibition, % at 7.35 µM; hit rate 49% among 1,300; AID 602124; TR-FRET Rin1-Abl binding, purified proteins; shares compounds with Rin1 Abl inh
GFP quencher: counter-screen for Rin1-Abl inhibitors: GFP fluorescence quenchers; hit rate 8.5% among 1,300; inhibitors/quenchers counterscreen; inhibition, % at 6.75 µM; shares compounds with Rin1 Abl inh; AID 602125;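 also: ABL1-eGFP fusion protein alone without its partner RIN1-SBP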
GFP quench DR: quenches GFP in dose response, Rin1-Abl counter-screen | IC50, µM | AID 602182 | shares compounds with Rin1 Abl inh | 230 tested, under 10 active | GFP fluorescence interference/quenching counterscreen; call rule not given here;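 also: ABL1-eGFP fusion protein alone without its RIN1 binding partner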
Large screens that a line does not name were inactive (follow-up assays come after a bar, where shown). Rule as the data show it, unless noted: active = inhibition above about 6.5%; inactive = the rest.

C/C(=N\NC(=O)c1ccc2c(c1)OCCO2)c1ccccc1	Rin1 Abl inh 6.5 | Rin1-Abl confirm inactive | GFP quencher inactive
COC(=O)c1ccc2nc(-c3ccccc3)c(Cc3cccc(F)c3)n2c1	none (no result: Rin1 Abl inh)
Cc1cc2nc3ccc(N(C)C)cc3nc2cc1N	Rin1 Abl inh 15.0 | Rin1-Abl confirm inactive | GFP quencher 33.8
CC(CCN1CCC(C(O)(c2ccccc2)c2ccccc2)CC1)Oc1ccc(F)cc1 (stereo not drawn)	none (no result: CaV13 ICDI inh, Rin1 Abl inh)
CC(C)C[C@H]1COc2cc(F)ccc2S(=O)(=O)N1C	none (no result: CaV13 ICDI inh, Rin1 Abl inh)
COC(=O)c1ccc(COC(=O)C23CC4CC(CC(O)(C4)C2)C3)o1	Rin1 Abl inh 19.7 | Rin1-Abl confirm 16.7 | GFP quencher inactive | GFP quench DR inactive
CCOC(=O)CCCCC(=O)c1[nH]c(=O)[nH]c1C[n+]1ccc(C)cc1	Rin1 Abl inh 23 | Rin1-Abl confirm 30 | GFP quencher inactive | GFP quench DR inactive
CCCCN(C)C(=O)CN1C(=O)C2CCCCN2C(=O)c2ccccc21 (stereo not drawn)	none (no result: CaV13 ICDI inh, Rin1 Abl inh)
COc1cccc(NC(=O)n2ccc3ccc(-c4ccc5ccn(C(=O)Nc6cccc(OC)c6)c5c4)cc32)c1	none (no result: CaV13 ICDI inh, Rin1 Abl inh)
COCCNc1c2c(c(C#N)c3nc4ccccc4n13)CCCC2	none
CCc1cccc(NC(=O)c2sc3nc4n(c(=O)c3c2C)CCC4)c1	Rin1 Abl inh 10 | Rin1-Abl confirm inactive | GFP quencher inactive
COc1ccc(CC(N)c2csc(NC(=O)NCCc3ccccc3)n2)cc1 (stereo not drawn)	Rin1 Abl inh 10 | Rin1-Abl confirm 6.8 | GFP quencher inactive
CCCC[C@H]1C2CC(OC(=O)Nc3cccc(C#N)c3)C(C2)[C@H]2CCCCN21 (stereo partly drawn)	none (no result: CaV13 ICDI inh, Rin1 Abl inh)
CCOC(=O)CCCCC(=O)c1[nH]c(=O)[nH]c1CSc1nc(C)cc(=O)[nH]1	Rin1 Abl inh 82 | Rin1-Abl confirm 86 | GFP quencher inactive | GFP quench DR inactive
Cn1c(=O)[nH]c(=O)c2c1nc(NCc1ccco1)n2Cc1ccccc1Cl	Rin1 Abl inh 13.2 | Rin1-Abl confirm 17.5 | GFP quencher inactive | GFP quench DR inactive
CC[C@]12c3[nH]c4ccc(OC)cc4c3CCN1C(=O)C(CC(=O)NCC13CC4CC(CC(C4)C1)C3)C[C@@H]2C(=O)N1CCN(C(=O)C2CC2)CC1 (stereo partly drawn)	Rin1 Abl inh 19 | Rin1-Abl confirm 24 | GFP quencher inactive | GFP quench DR inactive
COC(=O)[C@H](CC(C)C)N(CCCc1cn(Cc2ccccc2)nn1)S(=O)(=O)c1ccc(F)cc1Br	none (no result: CaV13 ICDI inh, Rin1 Abl inh)
CCn1c(=O)cc(OCC(=O)O)c2ccccc21	none
S=C(NCc1ccc2c(c1)OCO2)NC1CCN(Cc2ccccc2)CC1	Rin1 Abl inh 10.4 | Rin1-Abl confirm 11.0 | GFP quencher inactive
CC(=O)N1C[C@H]2CON(C)[C@H]2C[C@H]1c1ccccc1Br	none
COc1ccccc1CC(NC(C)=O)C(=O)NC1CCN(S(=O)(=O)c2ccc(NC(C)=O)cc2)CC1 (stereo not drawn)	Rin1 Abl inh 12.0 | Rin1-Abl confirm inactive | GFP quencher inactive
CCOC(=O)[C@]12CCCC=C1N(CCCOC)C(=O)[C@@H]2CC(=O)NCc1ccc(OC)c(OC)c1	none (no result: CaV13 ICDI inh, Rin1 Abl inh)
Cc1nc2ccccc2n1S(=O)(=O)c1cc(C(=O)O)ccc1Cl	Rin1 Abl inh 8.3 | Rin1-Abl confirm inactive | GFP quencher inactive
Cc1nn(C)c(C(=O)NNC(=S)NCc2ccccc2)c1Cl	Rin1 Abl inh 7.3 | Rin1-Abl confirm inactive | GFP quencher inactive
COc1cc(C(=O)NCCCCc2ccccc2)cc(OC)c1OC	none
Cc1cc(NC(=O)c2ccc([N+](=O)[O-])cc2)no1	none
CCOC(=O)C1=C(C)OC2(O)c3ccccc3C(=O)C12O (stereo not drawn)	Rin1 Abl inh 22.3 | Rin1-Abl confirm 36.1 | GFP quencher inactive | GFP quench DR inactive
OC(c1ccccc1)(c1ccccc1)C1CCN(CCCNc2cccc(Br)c2)CC1	none (no result: CaV13 ICDI inh, Rin1 Abl inh)
Cc1ccc(-n2nc3cc(C)c(N)cc3n2)cc1	none
CN=c1scc(-c2cccs2)n1/N=C/c1ccc(O)c(O)c1O	Rin1 Abl inh 8.8 | Rin1-Abl confirm 9.7 | GFP quencher 12.6
CC(C)Oc1ccc(Oc2ccc(C#C[C@H](C)N3C(=O)c4ccccc4C3=O)cc2)cn1	none (no result: CaV13 ICDI inh, Rin1 Abl inh)
O=C(c1ccco1)N1CCN(Cc2cc(=O)c(OCc3ccccc3Cl)co2)CC1	Rin1 Abl inh 13.6 | Rin1-Abl confirm 10.3 | GFP quencher inactive
O=S1(=O)C=CCN1Cc1cn(Cc2ccc(C(F)(F)F)cc2)nn1	none (no result: CaV13 ICDI inh, Rin1 Abl inh)
CCOC(=O)C1=C(C)Nc2ncnn2C1/C=C/c1ccccc1 (stereo not drawn)	none
CCOC(=O)CCCCC(=O)c1[nH]c(=O)[nH]c1CSc1nc2ccccc2[nH]1	Rin1 Abl inh 84 | Rin1-Abl confirm 88 | GFP quencher inactive | GFP quench DR inactive
Cc1ccc(Cc2c(-c3ccco3)nc3ccc(C)cn23)cc1	none
O=C(O)c1cc(NN=Nc2cccc([N+](=O)[O-])c2)cc([N+](=O)[O-])c1	none
CCOC(=O)c1[nH]c(=O)[nH]c1CSc1nc(C)cc(C)n1	none (no result: CaV13 ICDI inh)
CN(C)C=Nc1ncc2c3ccccc3n(CCN(C)C)c2c1C#N	none (no result: CaV13 ICDI inh)
Nc1nn(-c2ccccc2)c(N)c1N=Nc1ccccc1F	none
COC(=O)C12C=C3CC(c4ccc(C)s4)=C3C(=O)N1Cc1[nH]c3ccccc3c1C2 (stereo not drawn)	none (no result: CaV13 ICDI inh, Rin1 Abl inh)
COc1ccc(S(=O)(=O)NC(C)C(=O)NCc2cccnc2)cc1OC (stereo not drawn)	Rin1 Abl inh 8.4 | Rin1-Abl confirm inactive | GFP quencher inactive
CCOC(=O)CCCCC(=O)c1[nH]c(=O)[nH]c1CSc1nc(C)cc(C)n1	Rin1 Abl inh 68 | Rin1-Abl confirm 71 | GFP quencher inactive | GFP quench DR inactive
CCN(C1CCCCC1)S(=O)(=O)c1ccc(-n2cnnn2)c(C)c1	Rin1 Abl inh 13.8 | Rin1-Abl confirm inactive | GFP quencher inactive
CCOc1ccc(S(=O)(=O)N2CCN(C(=O)CCC(=O)N3CCOCC3)CC2)cc1	Rin1 Abl inh 11.2 | Rin1-Abl confirm 10.6 | GFP quencher inactive
